For 40 compounds, growth results are on record in PubChem BioAssay (NCI).

About 83,000 compounds went through this panel and 20% of them were active in at least one assay; those are over-represented in the sample as a whole.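 Percent growth is the endpoint: 0 to 100 indicates growth inhibition (40 means 60% inhibition), 0 means no net growth, and negative values indicate cell death.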 Values without a mark were called inactive. The source made the active and inactive calls.

The subject of this assay is EKVX NSCLC. Put plainly: NCI-60 one-dose screen, 48 h (100 = growth as untreated, 0 = no growth, -100 = all killed). The conditions noted are these: 10 µM unless noted. As for the experimental part: Growth inhibition of the EKVX human Non-Small Cell Lung tumor cell line is measured as a screen for anti-cancer activity. Cells are grown in 96 well plates and exposed to the test compound for 48 hours. Compounds are tested at a single concentration, which is 10^-5 M for most compounds. The reported endpoint is percent growth (GI% or GIPRCNT), where numbers from 0 - 100% represent growth inhibition, and numbers from -100% - 0 represent cell death. For example, a value of 40 represents 60% growth inhibition. A value of 0 means no net growth occurred over the course of the experiment. A value of -40 indicates 40% of cells at the beginning of the experiment died by the end of the experiment. A value of -100 means all cells are dead at the end of the experiment.
NCI-60 Human Tumor Cell Lines Screen was performed using the standard one-dose NCI protocol, which is described in more detail at https://dtp.cancer.gov/discovery_development/nci-60/default.htm.
Compounds with GIPRCNT values below 10 were considered active. Activity score was based on GIPRCNT using the following formula: […]
Score is 0 for GIPRCNT values of 100 or above, 50 for GIPRCNT values of 0, and 100 for GIPRCNT values of -100.
In the case of `O=[N+]([O-])c1cc([N+](=O)[O-])c(Nn2c3ccccc3c3ccccc32)c([N+](=O)[O-])c1`, the growth was 6.19% (active).
The figure for `CN1CCC(O)(c2ccc(F)cc2)C(C(=O)c2ccc(F)cc2)C1` (stereo not given) is 106%; for `COc1cc(NCCCN=C(N)N)c2ncccc2c1` it is 70.6%; for `C=CCCCN=C=S` it is 92.7%.
The figure for `CNCc1cccnc1` is 114%; for `C=CC1=C[C@@H]2[C@@H]3O[C@]4(CC[C@H](O4)[C@@H](C)C[C@@H](O)C3=O)C[C@H](O)C3=NCC[C@@]32CC1` it is -29.1% (active).
For `COC(=O)CC[C@H](Cc1ccccc1)NC(=O)c1csc([C@@H](C[C@H](C(C)C)N(C)C(=O)[C@@H](NC(=O)[C@H]2CCCCN2C)C(C)C)OC(C)=O)n1` the value was 44.1%.
In the case of `O=C1C2C(C(=O)[N]1[Hg][c]1ccccc1)C1(Cl)C(Cl)=C(Cl)C2(Cl)C1(Cl)Cl` (stereo not given), the growth is -7.36% (active).
As to `C=CC[Se]C(=O)c1ccccc1OC(C)=O`, the growth was -30.8% (active).
The figure for `COc1cccc2c1c(C(=O)C(=O)Nc1ccn[nH]1)cn2Cc1ccc(F)cc1` is 119%; for `CCCOC(=O)N[C@H]1CCc2c(Br)c(OC)c(OC)c(OC)c2-c2ccc(SC)c(=O)cc21` it is 40.3%.
As to `COc1cc2c(c(OC)c1OC)-c1ccc([O-])c(=O)cc1[C@@H](NC(C)=O)CC2.COc1cc2c(c(OC)c1OC)-c1ccc([O-])c(=O)cc1[C@@H](NC(C)=O)CC2.[Cu+2]`, the growth was 62%.
The figure for `COc1cccc(/C=C/[N+](=O)[O-])c1` is 89.2%; for `C=C1[C@@H](C)[C@H]2[C@H](Cc3ccccc3)NC(=O)[C@]23[C@@H](O)/C=C/[C@@](C)(O)C(=O)[C@@H](C)C/C=C/[C@H]3[C@@H]1O` it is 57.2%; for `CC(=O)OCc1cc[c]([Hg][Cl])o1` it is 78.8%.
For `CC(=O)O[C@H]1C(=O)[C@@]2(C)[C@H]([C@H](OC(=O)c3ccccc3)[C@]3(O)C[C@H](OC(=O)[C@H](OC(=O)OC[C@@H]4COC(C)(C)O4)[C@@H](NC(=O)c4ccccc4)c4ccccc4)C(C)=C1C3(C)C)[C@]1(OC(C)=O)CO[C@@H]1C[C@@H]2O` the value was 29.1%; for `Cc1ccc(N2COOC3(OOC2)C2CC4CC(C2)CC3C4)cc1`, 93%; for `CCCCN1CCCC[C@@H]1C(=O)N[C@H](C(=O)N(C)[C@H](C[C@@H](OC(C)=O)c1nc(C(=O)NC2CCC(C(=O)OC)CC2)cs1)C(C)C)C(C)C` (stereo not given in full), 34.8%.
For `N#Cc1c(Br)n(C2OC(CO)C(O)C2O)c2ncnc(N)c12` (stereo not given) the value was 95.7%.
Consider `C=C1C[C@](OC)([C@H](O)C(=O)N[C@@H](OC)[C@@H]2C[C@@H](O)C(C)(C)[C@@H](C[C@@H](COC)OC)O2)O[C@H](C)[C@@H]1C`, for which the growth is -33.9% (active).
The figure for `CO[C@H](C(=O)O)[C@@H]1Cc2cc3cc(OC4CC(OC5CC(O)C(O)C(C)O5)C(O)C(C)O4)c(C)c(O)c3c(O)c2C(=O)[C@H]1OC1CC(OC2CC(OC3CC(C)(O)C(O)C(C)O3)C(O)C(C)O2)C(O)C(C)O1` (stereo not given in full) is 31.3%.
Consider `CC1(C)C(C(=O)c2cn(CCCCF)c3ccccc23)C1(C)C`, for which the growth is 88.7%.
For the compound `CC(=O)O[C@H](C[C@H](C(C)C)N(C)C(=O)[C@@H](NC(=O)[C@H]1CCCCN1C)C(C)C)c1nc(C(=O)N[C@@H](Cc2ccccc2)C[C@H](C)C(=O)O)c(CCOCc2ccccc2)s1`, the growth was 49%.
For `COC(=O)[C@@H](C)C[C@H](Cc1ccccc1)NC(=O)c1csc([C@@H](C[C@H](C(C)C)N(C)C(=O)[C@@H](NC(=O)[C@H]2CCCCN2C)C2CCCCC2)OC(C)=O)n1` the value was 25%.
The figure for `O=C1CC2(CC3(Cl)C(Cl)=C(Cl)C2(Cl)C3(Cl)Cl)C(=O)O1` (stereo not given) is 95.7%; for `C#Cc1ccc2c(c1)C(c1ccccc1F)=NCC(=O)N2C` it is 48.9%.
For `COc1ccc(Nc2ccc([N+](=O)[O-])cc2[N+](=O)[O-])cc1CN(CCCl)CCCl` the value was 70.7%.
For `O=C(c1cccc(O)c1O)c1cn(Cc2ccc(F)cc2)c2cccc(O)c12`, the growth was 52.4%.
For `CC[C@H](C)[C@H](NC(=O)c1cccn1C)C(=O)N(C)[C@H](C[C@@H](OC(C)=O)c1nc(C(=O)N[C@@H](Cc2ccccc2)C[C@H](C)C(=O)OC)cs1)C(C)C` the value was 54.3%.
The figure for `CCOC(=O)[C@@H](C)C[C@H](Cc1ccccc1)NC(=O)c1csc([C@@H](C[C@H](C(C)C)N(C)C(=O)[C@H](CC)NC(=O)[C@H]2CCCCN2C)OC(C)=O)n1` is 38.6%; for `C[C@@H]1O[C@@H](O[C@H]2C[C@@H](O)[C@]3(CO)C4C(CC[C@]3(O)C2)[C@@]2(O)CC[C@H](C3=CC(=O)OC3)[C@@]2(C)C[C@H]4O)[C@H](O)[C@H](O)[C@H]1O` (stereo not given in full) it is -74.3% (active); for `COC(C(=O)[C@@H](O)[C@@H](C)O)[C@@H]1Cc2cc3cc(O[C@H]4C[C@@H](O[C@H]5C[C@@H](O)[C@H](O)C(C)O5)[C@H](O)C(C)O4)c(C)c(O)c3c(O)c2C(=O)[C@H]1O[C@H]1C[C@@H](O[C@H]2C[C@@H](O[C@H]3C[C@@H](O)[C@@H](O)C(C)O3)[C@@H](O)C(C)O2)[C@H](O)C(C)O1` (stereo not given in full) it is 24.4%.
The figure for `CCCCC1(CCC)C(=O)NC(=S)NC1=O` is 102%.
As to `ClCCN(CCCl)c1ccc(/C=N/Nc2ncnc3nc[nH]c23)cc1`, the growth was 85.1%.
The figure for `CCCCCCCCCCCCCCCCCC1OC[C@@H](COC(=O)O[C@@H](C(=O)O[C@H]2C[C@@]3(O)[C@@H](OC(=O)c4ccccc4)[C@@H]4[C@]5(OC(C)=O)CO[C@@H]5C[C@H](O)[C@@]4(C)C(=O)[C@H](OC(C)=O)C(=C2C)C3(C)C)[C@@H](NC(=O)c2ccccc2)c2ccccc2)O1` (stereo not given in full) is 96.9%; for `C[C@]12CC[C@H]3[C@@H](CC[C@]4(O)C[C@@H](O[C@@H]5O[C@H](CO)[C@@H](O[C@@H]6OC[C@@H](O)[C@H](O)[C@H]6O)[C@H](O)[C@H]5O)CC[C@]34C=O)[C@@]1(O)CC[C@@H]2C1=CC(=O)OC1` it is -59.9% (active).
The figure for `CCN(CCO)C(Cc1ccccc1)c1ccccc1` (stereo not given) is 96.5%.
`CCCCCN(CCCCC)CC(O)c1cc(Cl)ccc1OC` (stereo not given): the growth is 52.4%.
The figure for `O=C(CCCC1CCCCC1)OCC(Cl)(Cl)Cl` is 105%; for `Oc1c(CCl)cc(Cl)cc1CCl` it is 104%.
